An excerpt weighted towards active compounds, which were near 27% of everything screened.
CYP2C19 act: increases human CYP2C19 enzyme activity | activation factor at 5 µM | recombinant CYP2C19, luciferin-H EGE luminescence; hits give high values; 0 = fully inhibited enzyme, 1 = untreated enzyme | 96,000 tested, under 10 active | P33261 | AID 1025;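 active = activation factor of at least 2 at 5 µM in the primary screen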;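 also: 0 = wells with 2.5 mM tranylcypromine and 1 = vehicle-only wells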
Target sequence (P33261 whole entry, looked up): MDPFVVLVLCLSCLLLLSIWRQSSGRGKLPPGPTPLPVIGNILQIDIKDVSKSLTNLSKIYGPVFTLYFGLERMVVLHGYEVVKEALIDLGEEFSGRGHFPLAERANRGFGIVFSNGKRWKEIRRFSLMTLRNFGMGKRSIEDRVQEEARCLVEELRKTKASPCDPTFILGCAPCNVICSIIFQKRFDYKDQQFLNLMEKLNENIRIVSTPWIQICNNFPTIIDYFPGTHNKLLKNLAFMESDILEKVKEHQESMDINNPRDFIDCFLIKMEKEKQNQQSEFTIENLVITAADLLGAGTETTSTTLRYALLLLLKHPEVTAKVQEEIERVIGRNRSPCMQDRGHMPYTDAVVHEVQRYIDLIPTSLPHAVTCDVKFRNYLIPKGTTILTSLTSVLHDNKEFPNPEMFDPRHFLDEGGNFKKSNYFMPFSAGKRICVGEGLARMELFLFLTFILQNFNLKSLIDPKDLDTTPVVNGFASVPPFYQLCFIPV
CYP2C9 act: activators of human CYP2C9. P11712. recombinant CYP2C9, luciferin-H conversion, luminescence; hits give high values; factor 1 = untreated enzyme, 0 = blocked. activation factor at 5 µM. actives 1.4% (n = 96,000). AID 1024;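 active = activation factor of 2 or more for CYP2C9 at a 5 µM dose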;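 also: 0 = sulfaphenazole-blocked wells and 1 = vehicle-only wells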
Cav32 inh: inhibitors of human Cav3.2 T-type calcium channel | O95180 | Cav3.2-expressing cells, Fluo-4 calcium fluorescence FDSS; hits give low values | B-score at 10 µM | actives 4% (n = 100,000) | AID 449739;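 active = single-dose well whose peak fluorescence ratio is a statistical outlier from its plate by either plate-standardised score or position-corrected B-score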
CYP2C9 inh: human CYP2C9 inhibition. AID 777. actives 20% (n = 96,000). P11712. CYP2C9 Supersomes, luciferin-H conversion, luminescence. inhibition, % at 5 µM;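 active = blocking of liver enzyme CYP2C9 beyond about 50% at 5 µM, limit read from the data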
CYP2C19 inhib: blocks human cytochrome P450 2C19; P33261; CYP2C19 Supersomes, luciferin-H EGE luminescence, 30 min; inhibition, % at 5 µM; actives 21% (n = 96,000);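 active = CYP2C19 inhibition above a set limit at 5 µM in the primary screen, cut at about 50% in these data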;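 also: plate controls were negative control wells for no effect and 2.5 mM tranylcypromine positive control for full effect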
* = called active by the depositor; nt = no result given.

SMILES	CYP2C19 act	CYP2C9 act	Cav32 inh	CYP2C9 inh	CYP2C19 inhib
Cc1cccc(N(Cc2cc3ccccc3[nH]c2=O)C(=O)c2ccco2)c1C	1.2	1.1	-0.21	-10	-21
CSc1ccc(NC(=O)CC(C)=O)cc1	1	1.1	-0.58	-14	-1
CC(C)CNS(=O)(=O)c1ccc(S(=O)(=O)N2CCN(CCC#N)CC2)cc1	0.9	0.7	0.62	26	7
Cc1cccc(OCCC(=O)NCC(c2ccco2)N2CCCCC2)c1 (stereo not given)	0.7	0.9	0.6	11	34
CC(C)(C)C1CCC2(CC1)CC(=O)c1ccccc1O2 (stereo not given)	nt	nt	0.37	nt	nt
Cc1ccc2c(c1)cc(CN(Cc1cccs1)C(=O)c1ccco1)c1nnnn12	0.9	0.8	-0.67	18	5
O=C(CCCCn1c(=O)[nH]c2ccsc2c1=O)NCc1ccc2c(c1)OCO2	0.9	0.4	0.57	60*	11
COc1ccc(N(CC(=O)NC2CCCCC2)C(=O)CNC(=O)c2ccco2)cc1OC	nt	nt	-0.58	nt	nt
Cc1ccc(N(CCCCN2C(=O)c3ccccc3C2=O)C(=O)c2cccc([N+](=O)[O-])c2)cc1	0.4	0.4	-2.9	61*	64*
COc1cccc(/C(O)=C2/C(=O)C(=O)N(Cc3ccco3)C2c2ccncc2)c1 (stereo not given)	0.7	0.9	0.32	9	26
Cc1nn(Cc2ccc(Cl)c(Cl)c2)c(C)c1NC(=O)c1cn(-c2ccccc2)nc1-c1ccccc1	1	0.1	-5.1*	90*	3
COc1ccc(/C=C2\SC(=NCc3ccccc3)N(Cc3ccccc3)C2=O)cc1OC	0.3	0.8	0.018	22	72*
Cc1cccc2cc(CN(Cc3ccc(F)cc3)C(=O)N(C)C)c3nnnn3c12	0.7	0.6	-6.1*	39	30
O=c1[nH]c2cc3c(cc2cc1C(c1nnnn1CC1CCCO1)N1CCCCCC1)OCO3 (stereo not given)	nt	nt	-0.025	nt	nt
O=C(CCS(=O)(=O)c1cccc2nsnc12)NCc1ccccc1Cl	0.7	1	1.6	-4	35
CCc1ccc(C(=O)COC(=O)c2cnccn2)cc1	1.2	1.2	0.99	-22	-16
CCOc1ccc(N/C(=C(/C(Cl)=C(Cl)Cl)[N+](=O)[O-])n2cncn2)cc1	0.4	0.3	-1.7	68*	61*
COC(=O)c1cc(NC(=O)CC2NC3CCCCC3NC2=O)cc(C(=O)OC)c1 (stereo not given)	0.8	0.9	0.49	9	20
CC(=O)Oc1ccc2ccccc2c1C(NC(=O)Cc1ccccc1)c1ccc(Cl)cc1 (stereo not given)	0.5	0.4	-9.8*	63*	48
CN(C)C(CNC(=O)c1cccc(S(=O)(=O)N2CC3(C)CC2CC(C)(C)C3)c1)c1ccco1 (stereo not given)	0.3	0.3	-2.5	73*	75*
CCOC(=O)c1cc2sccc2n1CC(=O)N1CCCc2ccccc21	0	0.1	-3.8*	94*	98*
O=C(CSc1ncc(-c2ccccc2)n1CC1CCCO1)N1CCCCC1 (stereo not given)	0.4	0.9	-0.17	9	58*
CC1(C)Cc2noc(N)c2C(C)(C)N1O	nt	nt	0.64	nt	nt
O=C(c1ccccc1)N(Cc1ccccc1)c1ccccn1	0.4	0.7	0.46	33	57*
CON/C=C(\C=Nc1ccc(Cl)cc1)c1ncc(C(F)(F)F)cc1Cl	1.1	1.1	-0.48	-7	-13
SMILES	CYP2C19 act	CYP2C9 act	Cav32 inh	CYP2C9 inh	CYP2C19 inhib
COc1ccc(OC)c(/C(O)=C/C(=O)C(=O)Nc2cc(C)ccc2OC)c1	0.9	0.9	-5.6*	8	9
O=C(NCCCn1ccnc1)c1cn(-c2ccccc2)nc1-c1ccccc1	0.4	0.1	0.95	94*	64*
S=c1[nH]nc(Cc2ccccc2)n1Cc1ccco1	0.3	0.6	-0.041	39	71*
O=S(=O)(NCCc1ccncc1)c1cc(Br)ccc1F	0.1	0.5	0.36	51*	89*
Fc1ccccc1CSc1nc2ncc(Br)cc2[nH]1	0.1	0.2	-0.64	78*	87*
Cc1ccc(S(=O)(=O)NC(C)(C)CSc2nncn2C)cc1	0.6	1.1	0.24	-9	40
Cc1nn(S(=O)(=O)c2cccs2)c(C)c1Sc1ccc([N+](=O)[O-])cc1	0.8	0.7	-2.2	28	24
C#CCNC(=O)C1=C[C@H](C2CC2)C[C@H](OCCCCO)O1	nt	nt	1.2	nt	nt
CCOC(=O)c1c(CN2CCC(C)CC2)oc2ccc(OC)cc12	0.5	0.8	-4.2*	23	52*
COc1ccc(CNc2oc(COc3ccc(Cl)cc3)nc2C#N)cc1	0.7	0.7	-4.4*	29	31
Cn1c(Cc2cccs2)nnc1SC/C=C/c1ccccc1	nt	nt	-1.3	nt	nt
S=c1[nH]nc(CSc2nc3ccccc3s2)n1Cc1ccccc1	1	0.9	-0.56	10	1
Cc1ccc(NC(=O)CCC(=O)c2cccs2)cc1	0.2	0.6	0.58	41	82*
COC(=O)C1=C(C)N(CCc2ccc(OC)c(OC)c2)C(=O)/C1=C\N(C)C	0.9	1	-0.81	3	14
Cc1ccc2c(c1)c1c3n2CC(=C2C(=O)OC(C)(C)OC2=O)NC3CCC1 (stereo not given)	0.6	0.2	-1.6	81*	40
Cc1cc(NC(=O)c2cccc(S(=O)(=O)N3CCCCCC3)c2)n(-c2ccccn2)n1	0.7	0.7	1.9	29	26
OCCNc1ncnc2c1c(-c1ccccc1)c(-c1ccccc1)n2Cc1ccco1	0.6	0.4	-5*	56*	41
O=C(c1cnn2c(C(F)F)cc(C3CC3)nc12)N1CCCC1	0.9	1.3	1	-25	9
CCN(c1cccc(C)c1)S(=O)(=O)c1cccc(C(=O)O)c1	1.1	1	-0.23	-2	-13
COc1ccc(Cl)cc1CSc1n[nH]c(C)n1	0.1	0.8	0.64	15	88*
Cc1ccc(C(=O)C(C)OC(=O)c2cc3cc([N+](=O)[O-])ccc3oc2=O)cc1 (stereo not given)	0.8	0.1	0.018	88*	16
CC1CCN(C(=O)CN(c2ccc(Cl)c(C(F)(F)F)c2)S(C)(=O)=O)CC1	0.2	2.3*	-1.2	-133	75*
COC(=O)c1ccc(COc2ncnc3c(Cl)cc(Cl)cc23)o1	0.6	0.4	-0.46	62*	44
Cc1ccc(C)c(NS(=O)(=O)c2ccc(NC(=O)c3ccco3)cc2)c1	nt	nt	0.49	nt	nt
COCCN(C(=O)Nc1ccc(OC)cc1OC)C1CCN(C(C)=O)CC1	1.1	1	0.85	1	-11
CCOC(=O)c1c(C)oc2cc(Br)c(OC)cc12	0.9	1	0.057	3	8
O=C(Nc1ccc(Br)c(Cl)c1)c1ccco1	0.3	0.6	-0.77	43	66*
C=CCNC(=O)N1C2=NC(C(=O)OC)=C(C(=O)OC)[C@@H]3N(Cc4ccccc4)c4ccccc4[C@]23C[C@H]1C(=O)OC	nt	nt	-1.6	nt	nt
CC1C/C(=N\NC(=S)NC(C)C)CC(C)(C)C1 (stereo not given)	0.1	0.5	-0.5	51*	88*
